# Data from PubChem BioAssay AID2570 (National Center for Advancing Translational Sciences (NCATS), 2010).
# Records with an inconclusive call do not appear. The source made the active and inactive calls. The call rests on the fitted dose curve; in most records, active means well fitted curve in the direction sought with a large enough effect; inconclusive means small, poorly fitted or top-dose-only effect, or another doubt; inactive means no such curve, though single readings can be large or run the other way.
# Target: Vasopressin V1b receptor (Homo sapiens) (UniProt P47901)
# Sequence (P47901 whole entry, looked up): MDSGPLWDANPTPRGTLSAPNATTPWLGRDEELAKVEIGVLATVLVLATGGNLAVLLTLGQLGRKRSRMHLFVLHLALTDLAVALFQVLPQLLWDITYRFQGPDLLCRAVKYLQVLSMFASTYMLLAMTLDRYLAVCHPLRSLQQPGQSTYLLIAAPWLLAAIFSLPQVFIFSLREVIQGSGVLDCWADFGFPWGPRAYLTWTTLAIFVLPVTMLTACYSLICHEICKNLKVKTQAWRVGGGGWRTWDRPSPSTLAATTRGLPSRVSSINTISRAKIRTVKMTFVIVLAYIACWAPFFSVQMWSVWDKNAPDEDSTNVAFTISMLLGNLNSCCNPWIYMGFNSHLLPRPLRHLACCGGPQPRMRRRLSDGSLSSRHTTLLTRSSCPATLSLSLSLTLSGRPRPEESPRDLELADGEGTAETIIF
# Assay: Counterscreen Concentration-Response Assay for Antagonists of the Neuropeptide S Receptor: Vasopressin Receptor Calcium Signal Transduction
# Conditions: CHO-AVPR1B, vasopressin-stimulated calcium fluorescence, FDSS
# From the text: NIH Chemical Genomics Center [NCGC] NIH Molecular Libraries Probe Production centers Network [MLPCN] MLPCN Grant: X01-DA026210-01 Assay Submitter (PI): Heilig, Markus Alexander NCGC Assay Overview: Neuropeptide S receptor (NPSR), previously known as GPR154, is a recently de-orphanized G protein coupled receptor. Its endogenous ligand is the 20 amino acids peptide Neuropeptide S (NPS). […] NPS and its receptor are found in various tissues. Specifically they are highly expressed in brain areas that have been implicated in modulation of arousal, stress and anxiety. Central administration of NPS in mice produces an unusual profile of activity by inducing wakefulness and arousal, while at the same time suppressing anxiety. Therefore, NPSR may represent a novel drug target for the treatment of sleep and anxiety disorders. To identify NPSR antagonists, we developed a cell-based assay with transfected NPS receptor. NPS can stimulate the production of cAMP as well as release intracellular calcium in Chinese hamster ovary cells stably expressing NPS receptor. This change in intracellular calcium can be detected using a calcium indicator dye on a calcium imaging plate reader system (FDSS). To validate the specific action of compounds on the NPS receptor, a counterscreen was developed that tests compounds' antagonism of AVPR1B vasopressin receptor stimulation by vasopressin. […] shares 27% identity with the NPS receptor.
# NCGC Assay Protocol Summary: A Chinese hamster ovary (CHO) cell line stably expressing human vasopressin receptor (AVPR1B) was maintained in F-12 Kaighn's media (Invitrogen, Carlsbad, CA, 21127) supplemented with 10 % FBS, 100 units/ml penicillin, 100 ug/ml streptomycin and 250 ug/ml geneticin at 37C, 5% CO2 in a humidified atmosphere. Before the assay, aliquots of cells were frozen and stored at -135C. The assay was performed on a FDSS-7000 kinetic plate reader in 1536-well format. The maximums of kinetic fluorescence responses were converted into text files using the instrument's software data export utility. Data for antagonist response were normalized to the controls for basal activity (DMSO only) and 100% inhibition (no signal). AC50 values were determined from concentration-response data modeled with the standard Hill equation. CHO-V1B 1536-well FDSS assay protocol: (1) Frozen CHO-V1B cells were thaw, washed once with fresh media and resuspended in F-12 Kaighn's media supplemented with 10 % FBS, 100 units/ml penicillin and 100 ug/ml streptomycin. Cells were plated at 3 ul/well (1200 cells) to black, clear-bottom, tissue-culture treated 1536-well plates, and then cultured at 37C, 5 % CO2 for 16 to 30 hours. (2) Add 3 ul of calcium dye (from High Performance PBX Calcium Assay Kit, BD Biosciences). The calcium dye was prepared according to the manufactory's instruction. (3) Incubation at 37C, 5 % CO2 for 60 min. (4) Add 23 nl/well of compound in DMSO solution. The final titration for each compound was between 0.6 nM and 46 uM. (5) Load plates to FDSS-7000. The following steps were performed on FDSS-7000. (6) Record fluorescent background (Ex 480 nm, Em 520-560 nm) for 10 s. (7) Add 2 ul of stimulation reagent (1X HBSS buffer, 0.1% BSA, 60 nM vasopressin). Record antagonist response (Ex 480 nm, Em 520-560 nm) for 180 s. Keywords: MLSMR, MLPCN, NIH Roadmap, qHTS, NCGC, NPS, Neuropeptide S Antagonists
row,Structure (SMILES),max response
1,COc1cccc(C2C(C#N)=C(NC(=O)CCc3ccccc3)Oc3ccc4ccccc4c32)c1 (stereo not given),10.7% (inactive)
2,COc1cccc(C2c3c(ncn(-c4ccccc4-c4ccccc4)c3=N)Oc3ccc4ccccc4c32)c1 (stereo not given),13.8% (inactive)
3,COc1cccc(C2c3c(ncn(-c4ccc(NC(C)=O)cc4)c3=N)Oc3ccc4ccccc4c32)c1 (stereo not given),-34.2% (inactive)
4,COc1cccc(C2c3c(ncn(-c4ccc(C)cc4)c3=N)Oc3ccc4ccccc4c32)c1 (stereo not given),-0.274% (inactive)
5,COc1cccc(C2c3c(ncn(-c4ccncc4)c3=N)Oc3ccc4ccccc4c32)c1 (stereo not given),23.2% (inactive)
6,COc1ccc(C2c3c(N)nc(Cc4ccccc4)nc3Oc3ccc4ccccc4c32)cc1OC (stereo not given),-15.7% (inactive)
7,CCOc1ccc(C2c3c(ncn(-c4ccccc4)c3=N)Oc3ccc4ccccc4c32)cc1OCC (stereo not given),-23.4% (inactive)
8,COc1cccc(C2c3c(ncn(-c4cccc(C)c4)c3=N)Oc3ccc4ccccc4c32)c1 (stereo not given),-55.3% (inactive)
9,N=c1c2c(ccn1CCCCc1ccccc1)Oc1ccc3ccccc3c1C2c1ccccc1 (stereo not given),19.5% (inactive)
10,COc1ccc(C2c3c(ncn(CCN4CCOCC4)c3=N)Oc3ccc4ccccc4c32)cc1OC (stereo not given),-15.6% (inactive)
11,Cc1c(P(=S)(c2ccccc2)c2ccccc2)[n+]2ccccc2n1CCCc1ccccc1,-9.72% (inactive)
12,Cc1c(P(=S)(c2ccccc2)c2ccccc2)c2ccccc2n1CCCc1ccccc1,8.85% (inactive)
13,O=C(c1ccccc1)N(C(=O)c1ccccc1)c1ncnc2c1C(c1ccccc1)c1c(ccc3ccccc13)O2 (stereo not given),12.9% (inactive)
14,COc1cccc(C2c3c(ncn(-c4ccccc4Cl)c3=N)Oc3ccc4ccccc4c32)c1 (stereo not given),1.44% (inactive)
15,COc1cccc(C2c3c(ncn(-c4cccc(Cl)c4)c3=N)Oc3ccc4ccccc4c32)c1 (stereo not given),-5.71% (inactive)
16,COc1cccc(C2c3c(ncn(-c4ccc(C(C)(C)C)cc4)c3=N)Oc3ccc4ccccc4c32)c1 (stereo not given),17.5% (inactive)
17,CCOC(=O)CCC(=O)Nc1ncnc2c1C(c1ccccc1)c1c(ccc3ccccc13)O2 (stereo not given),-0.278% (inactive)
18,O=C(NCc1ccccc1)Nc1ncnc2c1C(c1ccccc1)c1c(ccc3ccccc13)O2 (stereo not given),-5.16% (inactive)
19,CC(C)(C)OC(=O)Nc1ncnc2c1C(c1ccccc1)c1c(ccc3ccccc13)O2 (stereo not given),14.3% (inactive)
20,COc1cccc(C2c3c(ncn(-c4ccccc4)c3=N)Oc3ccc4ccccc4c32)c1 (stereo not given),-8.43% (inactive)

row,Structure (SMILES),max response
1,COc1cccc(C2c3c(ncn(-c4ccccc4OC)c3=N)Oc3ccc4ccccc4c32)c1 (stereo not given),-19.5% (inactive)
2,COc1ccc(C2c3c(ncn(Cc4ccccc4)c3=N)Oc3ccc4ccccc4c32)cc1OC (stereo not given),-10.2% (inactive)
3,COc1ccc(C2c3ccccc3Oc3ncn(CCN4CCOCC4)c(=N)c32)cc1OC (stereo not given),20.8% (inactive)
4,Cc1c(P(=S)(c2ccccc2)c2ccccc2)c2ccccc2n1C/C=C/c1ccccc1,0.93% (inactive)
5,COc1cccc(C2c3c(ncn(-c4ccc5c(c4)OCO5)c3=N)Oc3ccc4ccccc4c32)c1 (stereo not given),-20.7% (inactive)
6,COc1ccc(C2c3c(ncn(CCc4ccccc4)c3=N)Oc3ccc4ccccc4c32)cc1OC (stereo not given),7.55% (inactive)
7,COc1ccc(C2c3c(ncn(CCCc4ccccc4)c3=N)Oc3ccc4ccccc4c32)cc1OC (stereo not given),11.1% (inactive)
8,COc1cccc(C2c3c(ncn(-c4cccc(Br)c4)c3=N)Oc3ccc4ccccc4c32)c1 (stereo not given),-12.3% (inactive)
9,COc1cccc(C2c3c(ncn(-c4cccc(C#N)c4)c3=N)Oc3ccc4ccccc4c32)c1 (stereo not given),-10.9% (inactive)
10,COc1ccc(C2c3c(ncn(CCN4CCOCC4)c3=N)Oc3ccc4ccccc4c32)cc1 (stereo not given),-23.1% (inactive)
11,CCOC(=O)CC(=O)Nc1ncnc2c1C(c1ccccc1)c1c(ccc3ccccc13)O2 (stereo not given),-17.5% (inactive)
12,COc1ccc(C2c3c(n(CCc4ccccc4)cnc3=N)Oc3ccc4ccccc4c32)cc1OC (stereo not given),-53.4% (inactive)
13,N=c1c2c(ccn1Cc1ccccc1)Oc1ccc3ccccc3c1C2c1ccccc1 (stereo not given),18.5% (inactive)
14,COc1cccc(C2c3c(ncn(-c4cccc(F)c4)c3=N)Oc3ccc4ccccc4c32)c1 (stereo not given),-14.9% (inactive)
15,N=c1c2c(ncn1-c1ccccc1)Oc1ccc3ccccc3c1C2c1ccc2c(c1)CCO2 (stereo not given),-13.6% (inactive)
16,CCOC(=O)c1ccc(-n2cnc3c(c2=N)C(c2cccc(OC)c2)c2c(ccc4ccccc24)O3)cc1 (stereo not given),17.2% (inactive)
17,COc1cccc(C2c3c(ncn(-c4ccc(Br)cc4)c3=N)Oc3ccc4ccccc4c32)c1 (stereo not given),0.304% (inactive)
18,COc1ccc(C2c3c(n(Cc4ccccc4)cnc3=N)Oc3ccc4ccccc4c32)cc1OC (stereo not given),-20.3% (inactive)
19,COc1cccc(C2c3c(ncn(-c4ccc(F)cc4)c3=N)Oc3ccc4ccccc4c32)c1 (stereo not given),-36.5% (inactive)
20,Cc1c(P(=S)(c2ccccc2)c2ccccc2)[n+]2ccccc2n1C/C=C/c1ccccc1,1.44% (inactive)
